# Compound activity: PubChem BioAssay, National Center for Advancing Translational Sciences (NCATS)
# This is a sample that favours compounds with a hit; in the whole collection about 10% have one here.
# hNpr1 antagonist – Natriuretic polypeptide receptor (hNpr1) antagonism - Primary qHTS | HEK293 hNpr1 GloSensor cGMP, ANP-stimulated luminescence | Potency, µM (titrated, usually from 46.3 µM), hits mostly inhibitors | 1.6% of 76,000 active | AID 1347048, 2019; calls by dose curve; note: nearly all actives have a fitted effect of over 60% in size
#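 HEK293 cells stably expressing human Npr1 and cGMP GloSensor pGS-40F, loaded 2 h with 2% GloSensor reagent, given compound 30 min at room temperature. Luminescence read before and 20 min after 0.1 nM hNppA.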
# HEK cytotox – Cytotoxic Profiling in HEK 293 Cell Line of Diverse Libraries Using Quantitative High-Throughput Screening. HEK 293 viability, ATP luminescence (CellTiter-Glo), 48-72 h. Potency, µM (highest dose often 115 µM), hits mostly inhibitors. 6.6% of 94,000 active. AID 1345083, 2018; note: nearly all actives have a fitted effect of over 60% in size
#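 HEK 293 seeded at 250 cells/well receive compound via pintool. After 48 or 72 hr at 37 degree Celsius, 5% CO2 and 95% humidity, CellTiter-Glo is dispensed and luminescence read following 10 min at room temperature.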
# FLuc inh – Firefly luciferase inhibition profiling of diverse chemical library using quantitative high-throughput screening. Luciferin 4-monooxygenase (Photinus pyralis), P08659. purified P. pyralis luciferase, luminescence, biochemical. Potency, µM (series often up to 115 µM), most hits filed as inhibitors. 2.5% of 76,000 active. AID 1347043, 2019; note: nearly all actives have a fitted effect of over 65% in size
#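 Biochemical qHTS: compound (6-point titration) added to 10uM D-luciferin plus 10uM ATP in Tris acetate pH 7.5 buffer with Mg, Tween-20 and BSA, then purified enzyme at 10nM; light output imaged.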
# GPT2 inh – Primary qHTS assay for inhibitors of Glutamate pyruvate transaminase 2 (GPT2). Alanine aminotransferase 2 (Homo sapiens), Q8TD30. Recombinant GPT2, coupled pyruvate oxidase/HRP Amplex Red fluorescence. Potency, µM (doses to about 57.7 µM), hits mostly inhibitors. 0.25% of 100,000 active; note: nearly all actives have a fitted effect of over 60% in size
# Target sequence (Q8TD30 whole entry, looked up): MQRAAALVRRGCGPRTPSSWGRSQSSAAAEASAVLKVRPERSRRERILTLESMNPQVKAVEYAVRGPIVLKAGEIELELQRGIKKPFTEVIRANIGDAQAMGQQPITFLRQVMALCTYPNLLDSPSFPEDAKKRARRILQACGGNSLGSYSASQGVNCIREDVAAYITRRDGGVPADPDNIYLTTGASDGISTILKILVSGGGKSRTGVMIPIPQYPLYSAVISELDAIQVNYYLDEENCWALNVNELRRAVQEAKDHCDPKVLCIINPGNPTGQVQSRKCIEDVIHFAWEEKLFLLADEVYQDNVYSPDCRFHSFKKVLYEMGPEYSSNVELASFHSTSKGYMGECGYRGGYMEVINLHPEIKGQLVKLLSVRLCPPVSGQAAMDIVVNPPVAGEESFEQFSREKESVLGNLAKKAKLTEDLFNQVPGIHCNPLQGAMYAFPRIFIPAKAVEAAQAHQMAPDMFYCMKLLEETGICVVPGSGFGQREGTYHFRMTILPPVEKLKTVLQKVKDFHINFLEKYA
#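 Fluorescence read-out: pyruvate from GPT2 turnover coupled to pyruvate oxidase, HRP and Amplex Red (0.2mM ThPP, 0.2U/mL PO and HRP, 50uM Amplex final). Substrates 250uM a-KG, 2mM L-alanine; enzyme 10ng/uL; 30 min RT.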
# NIH3T3 tox – Cytotoxic Profiling in NIH 3T3 Cell Line of Diverse Libraries Using Quantitative High-Throughput Screening. NIH 3T3 viability, CellTiter-Glo ATP luminescence, 48-72 h. Potency, µM (series often up to 96.7 µM), actives largely listed as inhibitors. 4.3% of 94,000 active. AID 1345082, 2018; note: nearly all actives have a fitted effect of over 55% in size
#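 ATP-dependent luminescence (CellTiter-Glo) served as the viability signal for NIH 3T3 cells treated with compound for 48 or 72 hr at 37 °C.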
# Hits are given with their value; n = inactive; u = inconclusive; x = no result given. Unless noted, calls come from the whole dose curve; as a rule, active = well fitted curve in the direction sought with a large enough effect; inconclusive = small, poorly fitted or top-dose-only effect, or another doubt; inactive = no such curve, though single readings can be large; an effect the other way counts as inactive or inconclusive.
SMILES,hNpr1 antagonist,HEK cytotox,FLuc inh,GPT2 inh,NIH3T3 tox
Cc1cc(C)c(C#N)c(-c2ccc(C(C)N3CCOCC3)cc2)n1 (stereo not drawn),u,u,n,n,u
CC1(c2noc(C3CC3)n2)CCN(C(=O)CCc2nc3ccc(Cl)cc3[nH]2)CC1,n,u,n,n,n
COc1cc(NC(=O)C2CCN(C(=O)c3ncn4c3COC(c3ccccc3)C4)CC2)cc(OC)c1 (stereo not drawn),n,n,25.1µM,n,n
CC(C)c1ccccc1OCC(=O)c1ccc2c(c1)N(CC(=O)N1CCCCC1)C(=O)CO2,n,u,n,n,u
CCc1nc(C)c(C(=O)Nc2nn(C)c3cccc(N4CCOC4=O)c23)o1,n,n,n,n,n
O=C(Nc1ccc([C@@H](O)[C@H]2COCC(=O)N2Cc2cccnc2)cc1)c1ccccc1,n,n,n,n,n
COCCNC(=O)[C@H]1C[C@H](Oc2ccccc2)CN1Cc1cn(C)c2ccccc12,n,39.8µM,n,n,n
CCCNC(=O)N1CCC(OC2CCN(S(C)(=O)=O)CC2)CC1,n,n,n,n,n
CC(=O)c1ccc(NC(=O)O[C@@H]2CO[C@H]3[C@@H]2OC[C@@H]3NC(=O)COc2ccccc2)cc1,n,u,n,n,u
OCCn1nc(-c2ccncc2)nc1CC12CC3CC(CC(O)(C3)C1)C2,n,n,n,n,n
O=C(COc1ccccc1)N[C@H]1CO[C@H]2[C@@H]1OC[C@@H]2n1nnnc1Oc1ccc(-n2ccnc2)cc1,n,n,n,n,n
O=C(NCc1ccccc1Cl)C1CCCN(Cc2cccc(-c3ccc(F)cc3F)c2)C1 (stereo not drawn),x,45µM,x,n,u
CC1=NS(=O)(=O)N(Cc2ccccc2)C=C1C(=O)OCc1nc(Cc2ccc(C)cc2)no1,n,u,n,n,n
COc1ccccc1-c1cccc(CN2CCC(NC(=O)c3ccc(C(F)(F)F)cc3)CC2)c1,x,22.4µM,x,n,25.1µM
NCc1ccccc1Oc1ccc(F)c(Cl)c1,x,u,x,n,u
N#Cc1ccc(CN2CCC3(C2)C(=O)N(c2ccccc2)c2ccccc23)cc1 (stereo not drawn),x,16µM,x,n,u
CC(C)C[C@@H]1N[C@H](C(=O)NCc2cccs2)Cc2c[nH]c3cccc1c23,n,40µM,n,u,40µM
CS(=O)(=O)N1CCCC1c1noc(CCC(=O)N2CCCCCC2)n1 (stereo not drawn),x,n,x,n,n
OC(c1nc(Nc2cccc(F)c2)n[nH]1)C1CC1 (stereo not drawn),n,n,u,n,112µM
O=C(NCc1cc(F)ccc1F)C1CCN(C(=O)c2ncn3c2COC(c2ccc(F)cc2)C3)CC1 (stereo not drawn),n,n,45µM,n,n
Fc1ccc(-c2cnc3n2C[C@H](CN(Cc2ccccc2)Cc2ccccc2)OC3)cc1,n,35µM,n,n,28µM
Cc1noc(C2CC3(CCN(C(=O)Cc4c[nH]c5ccccc45)CC3)CN2C)n1 (stereo not drawn),n,n,n,n,n
CC1(C)C(=O)N(Cc2ccccc2)[C@H]2CN(CC3CCOC3)C[C@H]2[S+]1(=O)[O-] (stereo partly drawn),n,n,n,n,89.1µM
COc1ccc(Cl)cc1-c1ccc2c(c1)C(=O)N1CCN(C(=O)C3CCCC3)C[C@H]1C(=O)N2,n,u,n,n,u
O=C1NCc2ccccc2CC12CCN(Cc1ccc3ccccc3n1)CC2,x,u,x,n,n
SMILES,hNpr1 antagonist,HEK cytotox,FLuc inh,GPT2 inh,NIH3T3 tox
CN(c1ccccc1)c1cc(=O)c2ccnc(-c3ccncc3)c2o1,n,n,n,n,25µM
CNC(=O)CCn1ncc2cc(OC3CCc4cccc(-c5ccccc5F)c43)ccc21 (stereo not drawn),u,u,n,n,50µM
COc1cccc(CC(=O)N[C@@H]2CCC[C@@H](C(=O)NCc3cc(F)cc(F)c3)CC(=O)N(C)C2)c1,n,n,n,n,n
COc1ccc(N2CC3CCC(C2)N3Cc2ccc(C#N)cc2)cc1,x,n,x,10µM,n
CSc1cccc(NC(=O)Nc2cccc(-c3ccc(N4CCCC4)nn3)c2)c1,n,u,1.8µM,n,u
Cc1ccccc1NC(=O)N1CCCC(c2noc(COc3ccccc3)n2)C1 (stereo not drawn),n,u,n,n,u
O=C(Cc1c[nH]c2ncc(-c3cccnc3)cc12)NCc1cccc(F)c1,n,u,n,n,25µM
Cc1nc(N)nc(C)c1CC(=O)N1CC2(CCNCC2)CC1C(=O)O (stereo not drawn),n,n,n,n,n
